Bioassay records deposited in PubChem by several laboratories.
A selection: hits, their analogues and other compounds. The true share with any hit is near 27%.
CYP2C9 activ = CYP2C9 (human) activation; P11712; recombinant CYP2C9, luciferin-H conversion, luminescence; stronger effect = higher value; factor 1 = untreated enzyme, 0 = blocked; activation factor at 5 µM; actives 1.4% (n = 96,000); AID 1024;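 active means activation factor of 2 or more for CYP2C9 at a 5 µM dose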;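 further: 0 = sulfaphenazole-blocked wells and 1 = vehicle-only wells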
Target sequence (P11712 whole entry, looked up): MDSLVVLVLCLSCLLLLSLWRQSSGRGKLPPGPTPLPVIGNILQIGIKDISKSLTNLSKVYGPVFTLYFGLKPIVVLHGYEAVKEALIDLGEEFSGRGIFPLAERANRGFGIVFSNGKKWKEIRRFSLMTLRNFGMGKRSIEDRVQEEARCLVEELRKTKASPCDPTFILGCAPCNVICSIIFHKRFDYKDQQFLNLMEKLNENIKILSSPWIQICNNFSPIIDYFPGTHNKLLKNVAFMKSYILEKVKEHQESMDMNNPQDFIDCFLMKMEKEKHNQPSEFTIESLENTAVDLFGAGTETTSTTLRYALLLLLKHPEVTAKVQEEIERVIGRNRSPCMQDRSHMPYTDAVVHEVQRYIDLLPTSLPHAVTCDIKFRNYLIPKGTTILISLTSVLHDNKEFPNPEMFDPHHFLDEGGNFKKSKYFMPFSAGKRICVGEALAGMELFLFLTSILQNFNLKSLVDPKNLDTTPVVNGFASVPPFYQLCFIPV
CYP2C9 inh = human CYP2C9 inhibition | P11712 | CYP2C9 Supersomes, luciferin-H conversion, luminescence | inhibition, % at 5 µM | actives 20% (n = 96,000) | AID 777;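 active means blocking of liver enzyme CYP2C9 beyond about 50% at 5 µM, limit read from the data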
CYP2C19 inh = inhibitors of human CYP2C19; AID 778; P33261; actives 21% (n = 96,000); CYP2C19 Supersomes, luciferin-H EGE luminescence, 30 min; inhibition, % at 5 µM;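 active means CYP2C19 inhibition above a set limit at 5 µM in the primary screen, cut at about 50% in these data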;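 further: plate controls were negative control wells for no effect and 2.5 mM tranylcypromine positive control for full effect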
Cav32 inh = human Cav3.2 channel inhibition, primary screen. O95180. Cav3.2-expressing cells, Fluo-4 calcium fluorescence FDSS; stronger effect = lower value. B-score at 10 µM. actives 4% (n = 100,000). AID 449739;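 active means single-dose well whose peak fluorescence ratio is a statistical outlier from its plate by either plate-standardised score or position-corrected B-score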
CYP2C19 act = cytochrome P450 2C19 (human) activation | activation factor at 5 µM | recombinant CYP2C19, luciferin-H EGE luminescence; stronger effect = higher value; 0 = fully inhibited enzyme, 1 = untreated enzyme | 96,000 tested, under 10 active | P33261 | AID 1025;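 active means activation factor of at least 2 at 5 µM in the primary screen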;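 further: 0 = wells with 2.5 mM tranylcypromine and 1 = vehicle-only wells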
Numbers without * were called inactive; ! = repeats disagree.

Screening CC(C)(C)NC(=O)CSC(=Nc1cccc(F)c1)NC#N returned CYP2C9 activ 0.7, CYP2C9 inh 32, CYP2C19 inh 6, Cav32 inh 0.083 and CYP2C19 act 0.9.
O=C(CCC1CCCCC1)Nc1ccc(S(=O)(=O)Nc2nccs2)cc1 was read as CYP2C9 activ 0.4, CYP2C9 inh 63*, CYP2C19 inh 45, Cav32 inh 0.00026 and CYP2C19 act 0.5.
For COc1ccc(C(=O)c2sc(Nc3cccc(OC)c3)c(C(=O)Nc3cccc(C)c3C)c2N)cc1 the results were CYP2C9 activ 0.5, CYP2C9 inh 52*, CYP2C19 inh 40, Cav32 inh -1.8 and CYP2C19 act 0.6.
For CCC1(CC)C(=O)C(C)(C)C(=O)OC1c1cccs1 (stereo not drawn) the results were CYP2C9 activ 0.6, CYP2C9 inh 44, CYP2C19 inh 96*, Cav32 inh -1.1 and CYP2C19 act 0.
For CC1=NOC(=O)/C1=C\c1ccc(-c2ccc(Cl)cc2Cl)o1 the results were CYP2C9 activ 0.5, CYP2C9 inh 49, CYP2C19 inh 48, Cav32 inh -0.29 and CYP2C19 act 0.5.
`COC(=O)c1ccc(C)c(NS(=O)(=O)c2ccc(NC(C)=O)cc2)c1` gave CYP2C9 activ 0, CYP2C9 inh 96*, CYP2C19 inh 76*, Cav32 inh 0.22 and CYP2C19 act 0.2.
`CCc1nc(Nc2ccc3c(c2)OCCO3)c2oc3ccccc3c2n1` gave CYP2C9 activ 0.8, CYP2C9 inh 21, CYP2C19 inh 40, Cav32 inh -0.8 and CYP2C19 act 0.6.
For CCOC(=O)c1[nH]c(C)c(C(=O)OCc2c(C)noc2C)c1C the results were CYP2C9 activ 0.3, CYP2C9 inh 65*, CYP2C19 inh 33, Cav32 inh -0.15 and CYP2C19 act 0.7.
Screening COc1ccccc1NC(=O)CSc1ncn(-c2ccccc2)n1 returned CYP2C9 activ 0.8, CYP2C9 inh 19, CYP2C19 inh 76*, Cav32 inh -0.63 and CYP2C19 act 0.2.
CC(C)CC(C(=O)Nc1oc(-c2ccco2)c(-c2ccco2)c1C#N)N1C(=O)c2ccccc2C1=O (stereo not drawn) was read as CYP2C9 activ 0, CYP2C9 inh 98*, CYP2C19 inh 69*, Cav32 inh -1.2 and CYP2C19 act 0.3.
For c1ccc2c(c1)c1ccccc1n2CN1CCOCC1 the results were Cav32 inh 0.46.
Cc1nc(C)c(C(=O)N/N=C/c2cn(C)c3ccccc23)s1 was read as CYP2C9 activ 1.2, CYP2C9 inh -24, CYP2C19 inh 53*, Cav32 inh -0.25 and CYP2C19 act 0.5.
For COc1ccc(-c2oc3c4c(cc(OC)c3c(=O)c2CC=C(C)C)OC(C)(C)C=C4)c(OC)c1 the results were Cav32 inh -2.8.
`COC(=O)COc1ccc2c(-c3ccc(OC)cc3)cc(=O)oc2c1` gave CYP2C9 activ 0.7, CYP2C9 inh 30, CYP2C19 inh 52*, Cav32 inh 0.13 and CYP2C19 act 0.5.
Screening Cc1cc(=O)n2[nH]cc(C(=O)O)c2n1 returned Cav32 inh -0.1.
Cc1nn(C)c(C)c1S(=O)(=O)N(CC(=O)Nc1ccc2c(c1)OCO2)c1ccc(C(C)C)cc1 was read as Cav32 inh 0.52.
`Cc1ccc(F)cc1NC(=O)Cc1ncc(C(F)(F)F)cc1Cl` gave CYP2C9 activ 0.9, CYP2C9 inh 7, CYP2C19 inh 51*, Cav32 inh -0.79 and CYP2C19 act 0.5.
For CCOc1ccccc1C1CC(=O)NC(SCC(=O)Nc2nccs2)=C1C#N (stereo not drawn) the results were CYP2C9 activ 0.3, CYP2C9 inh 67*, CYP2C19 inh 60*, Cav32 inh -2.4 and CYP2C19 act 0.4.
c1ccc(OCc2nc(-c3ccccc3)no2)cc1 was read as CYP2C9 activ 0.6, CYP2C9 inh 37, CYP2C19 inh 72*, Cav32 inh -1.4 and CYP2C19 act 0.3.
O=[N+]([O-])c1cc(Cl)cc(/C=N\Nc2ccccn2)c1O was read as CYP2C9 activ 0.5, CYP2C9 inh 50*, CYP2C19 inh 54*, Cav32 inh -3.7* and CYP2C19 act 0.5.
`CC1(C)CC(=O)C(C(C2=C(O)CC(C)(C)CC2=O)c2cccc(O)c2)C(=O)C1` (stereo not drawn) gave CYP2C9 activ 1, CYP2C9 inh -1, CYP2C19 inh -5, Cav32 inh 0.45 and CYP2C19 act 1.1.
For COc1ccc(OC)c2c(C)cc(N3CCN(C(=O)c4ccc(F)cc4)CC3)nc12 the results were CYP2C9 activ 0.8, CYP2C9 inh 19, CYP2C19 inh 3, Cav32 inh 0.91 and CYP2C19 act 1.
`CCn1ncc(C2=NOC(C(=O)NCCc3ccccc3)C2)c1C` (stereo not drawn) gave CYP2C9 activ 1, CYP2C9 inh -4, CYP2C19 inh 0, Cav32 inh 0.68 and CYP2C19 act 1.
`Clc1ccc(-c2nnc3n2CCCC3)cc1Cl` gave CYP2C9 activ 1.2, CYP2C9 inh -16, CYP2C19 inh -14, Cav32 inh 0.87 and CYP2C19 act 1.1.
`CCN(C(=O)c1cccs1)c1nnc(-c2ccncc2)s1` gave CYP2C9 activ 0.3, CYP2C9 inh 71*, CYP2C19 inh 100*, Cav32 inh 1.6 and CYP2C19 act 0.
CCOC(=O)N1CCC(NC(=O)C2CCCN(S(=O)(=O)c3cccc4nsnc34)C2)CC1 (stereo not drawn) was read as CYP2C9 activ 1, CYP2C9 inh 1, CYP2C19 inh -8, Cav32 inh 1.3 and CYP2C19 act 1.1.
Screening Cc1ccccc1Nc1nc(-c2sc(NC(=O)c3ccccc3)nc2C)cs1 returned CYP2C9 activ 0.9, CYP2C9 inh 10, CYP2C19 inh 55*, Cav32 inh -1.3 and CYP2C19 act 0.4.
For COC(=O)c1ccc2c(c1)S(=O)(=O)NC(=NCc1ccco1)S2 the results were CYP2C9 activ 1.2, CYP2C9 inh -22, CYP2C19 inh 22, Cav32 inh 0.0031 and CYP2C19 act 0.8.
O=C(O)c1cccc(Nc2ncnc3ccccc23)c1 was read as CYP2C9 activ 1, CYP2C9 inh 3, CYP2C19 inh 17, Cav32 inh 1.2 and CYP2C19 act 0.8.
O=C(CC1CCCCC1)c1c(O)c2ccccc2oc1=O was read as CYP2C9 activ 0.7, CYP2C9 inh 28, CYP2C19 inh -6, Cav32 inh -7.6* and CYP2C19 act 1.1.
`Cc1ccc(OCCn2cc(C(=S)N3CCCC3)c3ccccc32)cc1C` gave CYP2C9 activ 0.4, CYP2C9 inh 63*, CYP2C19 inh 67*, Cav32 inh -3.6 and CYP2C19 act 0.3.
For CCOC(=O)c1ccc(NC(=O)C2=C(C)Nc3nc(CCCO)nn3C2c2ccc(OC)cc2)cc1 (stereo not drawn) the results were Cav32 inh 0.29.
`CCOC(=O)CNC(=O)CN1C(=O)CCS(=O)(=O)c2ccccc21` gave Cav32 inh -0.29.
COCCn1c(=NC(=O)CSC(C)=O)sc2cc(OC)ccc21 was read as CYP2C9 activ 0.6, CYP2C9 inh 44, CYP2C19 inh 8, Cav32 inh -5.9* and CYP2C19 act 0.9.
`COC(=O)c1ccccc1NC(=O)CSc1nc2ccccc2c(=O)[nH]1` gave CYP2C9 activ 0.4, CYP2C9 inh 59*, CYP2C19 inh 28, Cav32 inh 0.29 and CYP2C19 act 0.7.
